Screening results: PubChem BioAssay, National Center for Advancing Translational Sciences (NCATS)
APEX1 inh: inhibitors of human APE1 endonuclease | P27695 | recombinant APE1, TAMRA/BHQ-2 abasic DNA cleavage fluorescence | Potency, µM (doses to about 65.8 µM), without a hit: at the highest dose activity change, negative = inhibition, usual class: inhibitors | actives 0.35% (n = 350,000);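 also: plate controls were vehicle for no effect and reference inhibitor for full effect; nearly all actives have a fitted effect of over 55% in size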
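Quantitative HTS: incision of a TAMRA/BHQ-2 double-stranded substrate bearing a tetrahydrofuran abasic site by 0.75 nM APE1 raises fluorescence. Substrate 50 nM final, added after 15 min compound preincubation at room temperature; progress as third-minus-first kinetic read difference.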
KAT2A inh: inhibitors of human GCN5L2 histone acetyltransferase | Q92830 | GCN5L2 HAT assay, ThioGlo1 CoA-SH fluorescence | Potency, µM (top dose mostly 58.9 µM), inactives show top-dose activity change, negative = inhibition, hits mostly inhibitors | actives 0.21% (n = 390,000) | AID 504327
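Compounds, pin-transferred from DMSO stocks, meet 20nM GCN5L2 for 15 min before the reaction begins with H3(1-25) peptide (75uM) and acetyl-CoA (70uM). Thiol-reactive ThioGlo1 reports CoA release over 20 min at room temperature.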
BLM inh: blocks DNA unwinding by human BLM helicase. P54132. recombinant BLM DNA unwinding, fluorescence dequenching. Potency, µM (top dose mostly 56.1 µM), for the others: at the highest dose activity change, negative = inhibition, actives largely listed as inhibitors. actives 0.2% (n = 350,000);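 also: plate controls were vehicle for no effect and no enzyme for full effect; nearly all actives have a fitted effect of over 35% in size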
TDP1 inh: inhibitors of human tyrosyl-DNA phosphodiesterase TDP1 | Q9NUW8 | recombinant TDP1, AlphaScreen DNA substrate cleavage | Potency, µM (series often up to 130 µM), without a hit: at the highest dose activity change, negative = inhibition, usual class: inhibitors | actives 0.28% (n = 350,000); also: nearly all actives have a fitted effect of over 40% in size
Target sequence (Q9NUW8 whole entry, looked up): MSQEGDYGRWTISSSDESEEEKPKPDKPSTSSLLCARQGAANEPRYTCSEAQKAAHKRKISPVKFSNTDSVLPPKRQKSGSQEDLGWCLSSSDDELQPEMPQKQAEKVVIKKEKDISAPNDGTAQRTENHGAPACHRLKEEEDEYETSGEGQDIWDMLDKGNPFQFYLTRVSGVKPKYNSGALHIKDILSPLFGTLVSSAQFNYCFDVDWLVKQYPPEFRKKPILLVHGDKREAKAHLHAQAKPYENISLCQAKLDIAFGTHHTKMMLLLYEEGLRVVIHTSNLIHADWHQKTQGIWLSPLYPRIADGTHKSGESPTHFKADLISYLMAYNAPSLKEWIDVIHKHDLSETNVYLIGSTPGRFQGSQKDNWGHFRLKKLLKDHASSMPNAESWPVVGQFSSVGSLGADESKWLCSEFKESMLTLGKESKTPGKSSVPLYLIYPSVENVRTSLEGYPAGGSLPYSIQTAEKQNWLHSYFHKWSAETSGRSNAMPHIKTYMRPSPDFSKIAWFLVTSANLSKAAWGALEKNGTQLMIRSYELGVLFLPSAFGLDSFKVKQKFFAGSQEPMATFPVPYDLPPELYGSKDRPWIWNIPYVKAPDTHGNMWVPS
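Compounds were preincubated with Tdp1 (1 nM final) for 15 min at room temperature before substrate (15 nM final) started a 5 min reaction; beads (10 ug/ml final) were then added for 10 min before AlphaScreen detection.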
RECQ1 inh-1: blocks DNA unwinding by human RECQ1. actives 0.54% (n = 240,000). Potency, µM (doses to about 57.3 µM), inactives show at the top dose activity, negative = inhibition, hits mostly inhibitors. RECQ1 DNA unwinding, red fluorescence kinetic read;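 also: plate controls were vehicle for no effect and no enzyme for full effect; nearly all actives have a fitted effect of over 30% in size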
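50 nM RECQ1T1 preincubated 15 min with compound in Tris pH 8.0 buffer with MgCl2, DTT, Tween-20 and 2.5 ug/ml poly(dI-dC); started with 200 nM TAMRA/BHQ-2 forked duplex and 2 mM ATP. Unwinding read as fluorescence (525/598 nm), two reads 2 h apart.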
RECQ1 inh conf: confirmation of human RECQ1 helicase inhibitors | actives 28% (n = 610) | RECQ1 helicase DNA unwinding, fluorescence | shares compounds with RECQ1 inh-1 | Potency, µM (highest dose often 229 µM), without a hit: at the highest dose activity change, negative = inhibition, hits mostly inhibitors; also: nearly all actives have a fitted effect of over 45% in size
RECQ1 ADP FP: ADP displacement flagged in RECQ1 inhibitor counter-screen | actives 27% (n = 530) | Potency, µM (highest dose often 228 µM), without a hit: at the highest dose activity change, negative = inhibition, actives largely listed as inhibitors | AID 2711 | ADP fluorescence polarization displacement counterscreen | shares compounds with RECQ1 inh-1; also: nearly all actives have a fitted effect of over 45% in size
RECQ1 inh-2: confirmation of human RECQ1 helicase inhibitors; recombinant RECQ1 DNA unwinding, red fluorescence; Potency, µM (top dose mostly 119 µM), without a hit: top-dose activity, negative = inhibition, actives largely listed as inhibitors; shares compounds with RECQ1 inh-1; actives 15% (n = 1,100); also: nearly all actives have a fitted effect of over 50% in size
Starred values were filed as active, the others as inactive; i = inactive; ? = inconclusive; . = no result given; [ ] = dose if it differs, or a comment. Only some compounds are listed: those with a hit (about 0.87% of all), similar ones and a draw of the others. Calls follow the shape of the dose curve; as a rule, active = well fitted curve in the direction sought with a large enough effect; inconclusive = small, poorly fitted or top-dose-only effect, or another doubt; inactive = no such curve, though single readings can be large; an effect the other way counts as inactive or inconclusive. Unless noted, % is scaled to controls: 0 for no effect and ±100 for the full control effect; potency is read from the fitted curve at half-maximal effect.

SMILES	APEX1 inh	KAT2A inh	BLM inh	TDP1 inh	RECQ1 inh-1	RECQ1 inh-2	others
c1ccc(Cc2nnc3sc(-c4ccco4)nn23)cc1	-8%	-11%	-16%	-7%	?	?
Cc1ccc(Nc2ccc(N)cc2S(=O)(=O)O)cc1	?	-4%	-11%	5%	?	-11%
Nc1nc(Nc2ccc(Cl)cc2)nc(NCc2ccco2)c1[N+](=O)[O-]	16%	-3%	?	7%	16µM*	79µM*	RECQ1 inh conf=32µM*;RECQ1 ADP FP=10%[91.9 µM]
COc1ccc(O)c(C2Nc3ccccc3C(=O)N2Cc2ccccc2)c1 (configuration not stated)	.	.	.	1%	.	.
O=C1N/C(=N\S(=O)(=O)Cc2ccccc2)S/C1=C/c1cc([N+](=O)[O-])ccc1O	-1%	-6%	-6%	-3%	13%	.	RECQ1 inh conf=20%;RECQ1 ADP FP=-2%
Cc1noc(-c2ccc(N3CCC(C)CC3)c([N+](=O)[O-])c2)n1	.	-3%	-3%	3%	.	.
COc1ccccc1-c1csc(NC(=O)c2cc(-c3cccs3)nc3ccccc23)n1	15%	-9%	-15%	1%	?	-13%
CC(=O)c1cccc(S(=O)(=O)N2CCCC(c3nc(-c4ccc(C)o4)no3)C2)c1 (configuration not stated)	0%	-19%	-4%	7%	?	-28%
COC(=O)[C@@H](NC(=O)O[C@@H]1C(=O)c2cc(Br)ccc2O[C@H]1c1ccc2c(c1)OCO2)C(C)C	-3%	.	-3%	-1%	i	.
O=C(NC(Cc1c[nH]c2ccccc12)C(=O)O)/C(=C/c1ccc(F)cc1)NC(=O)c1ccccc1 (configuration not stated)	0%	-12%	-4%	.	-3%	.	RECQ1 inh conf=9%;RECQ1 ADP FP=0%
O=C1CCC=C1C(O)c1ccccc1 (configuration not stated)	-2%	.	1%	-4%	-6%	.
CCN(CC)c1ccc(C(=C2C=CC(=[N+](CC)CC)C=C2)c2ccccc2)cc1	-1%	?	-6%	28%	-13%	.
OC[C@H]1OC(O)[C@@H](O)[C@@H](O)[C@H]1O (some centres not stated)	-5%	0%	4%	25%	-9%	.
CO[C@H]1C[C@H](O[C@@H]2/C(C)=C/C[C@@H]3C[C@@H](C[C@]4(CC[C@H](C)[C@@H](C5CCCCC5)O4)O3)OC(=O)[C@@H]3C=C(C)/C(=N/O)[C@H]4OC/C(=C\C=C\[C@@H]2C)[C@]43O)O[C@@H](C)[C@@H]1O	0%	.	.	.	.	.
Nc1nc(Nc2cccc(Cl)c2)nc(NCc2ccco2)c1[N+](=O)[O-]	-1%	2%	?	10%	?	79µM*
COC(=O)C1=CC(C(=O)c2cccs2)=NN(c2ccc(OC)cc2)C1C(=O)OC (configuration not stated)	-5%	-11%	-12%	11%	?	79µM*
Cc1cc2c(s1)c1cnn(Cc3ccccc3Cl)c(=O)c1n2C	.	.	.	1%	.	.
CC(=O)O[C@@H]1CC2CCC1(C)C2(C)C (some centres not stated)	0%	.	.	.	.	.
CCOC(=O)c1ccc(NC(=O)CSc2nccn2Cc2ccc(OC)cc2)cc1	.	-3%	-6%	9%	.	.
COc1ccc(C2c3c(nc(CCCc4ccccc4)[nH]c3=O)Oc3ccc4ccccc4c32)cc1OC (configuration not stated)	.	.	.	3%	.	.
CN(Cc1ccco1)S(=O)(=O)c1ccc2c(c1)CCN2C(=O)CCC(=O)O	5%	1%	1%	-3%	-6%	.	RECQ1 inh conf=3%;RECQ1 ADP FP=0%
COc1ccccc1-c1nnc(SC(C(=O)c2c[nH]c3ccccc23)c2ccccc2)n1C (configuration not stated)	-6%	-11%	-9%	8%	-14%	.
COc1ccc(NS(=O)(=O)c2cccc(C(=O)NCC3(N4CCCCC4)CCCCC3)c2)cc1	12%	4%	.	1%	.	.
CCOc1cc(Br)cc(/C=C2\SC(=Nc3ccccc3)NC2=O)c1O	-4%	-9%	-6%	.	.	.
O=C(/C=C\c1ccccc1)c1ccccc1O	1%[12.4 µM]	.	1%[12.4 µM]	10%[21 µM]	i[11.5 µM]	.
SMILES	APEX1 inh	KAT2A inh	BLM inh	TDP1 inh	RECQ1 inh-1	RECQ1 inh-2	others
O=C(CSc1nc(-c2ccc(F)cc2)nc2c1Cc1ccccc1O2)Nc1ccc(F)cc1	14%	.	.	.	.	.
CCn1c(CSc2n[nH]c(N)n2)nc2cc(C(=O)O)ccc21	?	-11%	-9%	-7%	32µM*	56µM*
Cc1ccc(S(=O)(=O)Nc2ccc(N3CCCCC3)cc2)cc1	5%	-11%	-7%	7%	?	-8%
Cc1noc(C)c1-c1cncnc1Nc1ccccc1	-3%	-20%	-2%	.	-3%	.
COCCn1c(C)cc(C(=O)COC(=O)c2cc3c(s2)CCC3)c1C	13µM*	-12%	-25%	.	?	?
O=c1c(CCc2ccccc2)nc2cnc(N3CCNCC3)nc2n1CCc1ccccc1	-3%	?	-3%	.	-9%	.
Cc1cccc(N=C2NC(=O)/C(=C/C=C/c3ccco3)S2)c1	?	-3%	?	3%	35µM*	?
CC(O)c1c(-c2ccccc2)nn(C)c1Cl (configuration not stated)	22%	-14%	-1%	-3%	40µM*	-9%
Cc1ccc(S(=O)(=O)N2[C@@H](c3ccc(Br)cc3)C(C(=O)O)=CC[C@H]2c2ccc(Cl)cc2)cc1	-9%	?	.	0%	.	.
CCCNC(=O)Cn1nc(C)c2c(C)n(-c3ccccc3)nc2c1=O	.	1%	2%	1%	.	.
Cc1ccc(Nc2nc(C#N)nc(NC3CCCC3)n2)cc1	.	.	.	-3%	.	.
O=C(O)CC(NCc1ccco1)C(=O)OCC1CCCO1 (configuration not stated)	13%	0%	-1%	4%	-15%	.
Brc1ccccc1CN1CCC(N2CCCCC2)CC1	-4%	-3%	-5%	-4%	?	-2%
